PubChem BioAssay (NCI)
Several values for one entry are separate records, joined by “and”; a condition that tells them apart may be missing. Identical values can stand only once. This is part of a sample that, as a whole, favours compounds with a hit. Of some 83,000 tested, about 20% had one in any assay.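 In brief: 96-well plates, 48 h treatment, single concentration, percent growth endpoint.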 Values without a mark were called inactive. Activity calls are given as the source filed them. Rule for the calls: active = growth percent below 10; inactive = the rest.

tested on: HL-60(TB) leukemia; experiment: NCI-60 one-dose screen, 48 h (100 = growth as untreated, 0 = no growth, -100 = all killed); details: 10 µM unless noted

SMILES	growth
Cc1ccc(Nc2cc(N)nc(N)n2)cc1Cl	98.7%
CC(C)(C)c1cc(NC(=O)Nc2ccc(-c3cn4c(n3)sc3cc(OCCN5CCOCC5)ccc34)cc2)no1	18.7% and 41%
COc1ccc(C(=O)/C=C/c2c[n+](=O)c3ccc(F)cc3n2[O-])cc1	83.3%
CCN(CC)c1ccc(/C=C/C(=O)c2ccc(Nc3nc(Nc4ccccc4)nc(Nc4ccccc4)n3)cc2)cc1	45.6%
O=C(O)C(Cc1ccc(OS(=O)(=O)Cc2ccccc2)cc1)NS(=O)(=O)Cc1ccccc1 (centres undefined)	109% and 82.6%
Cc1cc(S(=O)(=O)/N=C(\N)n2nc(C)c(C)c2C)c(SCc2ccccc2)cc1Cl	81.9%
Oc1ccc(O)c(-[n+]2ccccc2)c1	101%
CC(C)[C@@H]1CC[C@@H]2[C@@H]1[C@H](OC(=O)/C=C/c1ccccc1)[C@]1(C(C)C)C[C@@H](OC(=O)CO)[C@@]2(C)O1	84.6%
COc1cc2c(cc1OC)C(Cc1cc(OC)c(OC)cc1[N+](=O)[O-])=NCC2	63.1%
CC(C)(C)n1cc(-c2ccnc(NCCCNS(=O)(=O)c3ccc(F)cc3)c2)c(-c2cccc(F)c2)n1	38.2%
CCCOCC(O)CNCCN (centres undefined)	99.8%
CN(C)CCNc1nc2ccccc2c2c(=O)c3cc(F)ccc3sc12	38.1%
CCCCCCCCCCCC[n+]1ccc(C(N)=O)cc1	-26.3% (active)
CCN(CC)CCNCC(=O)Oc1ccc(/C=C/C(=O)CC(=O)/C=C/c2ccc(OC(=O)CNCCN(CC)CC)c(OC)c2)cc1OC	-22.6% (active)
COC(=O)[C@]12CC[C@@H](C)[C@H](C)[C@@H]1C1=CC[C@@H]3[C@@]4(C)C/C(=N\O)[C@H](O)[C@@]5(C)COC(=C45)C[C@@]3(C)[C@]1(C)CC2	-59.8% (active)
N/C(=N\c1nc2ccccc2s1)NC(=O)Nc1ccccc1Cl	-27.3% (active)
CC[C@]12CN3CCc4c([nH]c5ccccc45)[C@@](C(=O)OC)(c4cc5c(cc4OC)N(C)[C@H]4[C@@](O)(C(=O)OC)[C@H](OC(C)=O)[C@]6(CC)C=CCN7CC[C@]54[C@@H]76)CC(C3)[C@H]1O2 (some centres undefined)	-1.28% (active)
O=C(Nc1nc2ccccc2[nH]1)C(=O)Nc1nc2ccccc2[nH]1	99.7%
COc1ccc(-c2nnc(SCC(=O)Nc3ccc(C(=O)/C=C/c4ccccc4)cc3)n2-c2ccccc2)cc1OC	65.3%
C=C(CBr)[C@@H]1CC[C@]2(COC(C)=O)CC[C@]3(C)[C@H](CC[C@@H]4[C@@]5(C)CCCNC(C)(C)[C@@H]5CC[C@]43C)[C@@H]12	-8.09% (active)

SMILES	growth
Cc1ccc(S(=O)(=O)Nc2cccc(Cn3c(=O)[nH]c4ccc(Oc5ncccn5)cc4c3=O)c2)cc1	65.3%
CN(C)CC(=O)Nc1ccc2ncnc(Nc3ccc(Oc4cccc(C(F)(F)F)c4)c(Cl)c3)c2c1	2.72% (active)
CC1(C)OC(=O)CC1=O	91.5%
Cc1cc(Nc2ccc(C)c(Cl)c2)n2nc(C(F)(F)F)nc2n1	100%
NC(=O)c1c(NC(=O)c2ccc(OCC3CCCO3)cc2)sc2c1CCCC2 (centres undefined)	53.8%
N[C@H]1CN(C(=O)c2cc3cc(Br)c(F)c(F)c3[nH]2)C[C@@H]1O	98.5%
CC(=O)Oc1c(Cl)c(Cl)c(Cl)c(Cl)c1Cl	82.2%
Cc1ccc(C=C2C(Cl)=C(Cl)C(Cl)=C2Cl)cc1	7.68% (active)
N#CC1C(C#N)C2c3ccccc3C=CN2C1C(=O)c1ccc(Br)cc1 (centres undefined)	101%
N#C/C(=C\c1ccc([N+](=O)[O-])s1)c1nc2cc(Cl)ccc2s1	44.8%
COc1ccc(-c2nc3sc4c(c3c(=O)[nH]2)CCCC4)c2ccccc12	-24.7% (active)
COc1ccc(C(=O)C(O)c2ccc(OC)cc2)cc1 (centres undefined)	97.2% and 94.5%
O=C1C=Cc2ccccc2/C1=C/c1nc(-c2ccccc2)oc1O	101%
CN1CCN(Cc2ccc3c(NNC(=O)c4ccccc4)nc4cc(F)ccc4n23)CC1	7.8% (active)
Cc1ccc(/C=C2\CN(Cc3cn(CCNc4ccnc5cc(Cl)ccc45)nn3)C/C(=C\c3ccc(C)cc3)C2=O)cc1	-28.8% (active)
CC/C=C\C[C@H](O)C/C=C1/C(=O)C=C[C@@H]1C/C=C\CCCC(=O)N(C)C	0.857% (active)
NS(=O)(=O)c1ccc(-n2ncc(NC(=O)Nc3ccc(S(=O)(=O)Nc4nccs4)cc3)c2-c2ccccc2)cc1	92.5%
CC1OC2CC(=O)OC2C2=C1C(=O)c1c(O)cccc1C2=O (centres undefined)	-47.8% (active)
CCOC(=O)c1cc(-c2ccc([N+](=O)[O-])cc2)n(-c2ccc(C(=O)O)c(O)c2)c1C	31%
